# Test results taken from PubChem BioAssay AID1498 (National Center for Advancing Translational Sciences (NCATS), 2009).
# Results filed as inconclusive are left out. The source made the active and inactive calls. The call rests on the fitted dose curve.
# Test: Confirmation Concentration-Response Assay for Modulators of Lamin A Splicing
# Settings: HeLa lamin A splicing GFP/RFP minigene, Acumen, 48 h; RFP activity: RFP channel at top concentration, at 46.1 µM; ratio activity: GFP/RFP ratio at top concentration, at 46.1 µM; series mostly up to 46.1 µM; GFP activity change, negative = decrease: at the top concentration
# Text: NCGC Assay Overview: Hutchinson-Gilford Progeria Syndrome (HGPS) is a pediatric premature aging disease caused by a spontaneous mutation in the lamin A/C (LMNA) gene. The mutation activates a cryptic splice site in the LMNA pre-mRNA which results in production of a pre-lamin A protein that cannot be processed properly. The mutant protein accumulates in the nucleus and negatively affects numerous cellular functions. Correction of the splicing defect in HGPS patient cells using a targeted oligonucleotide (exo11) leads to reversal of the cellular disease phenotypes. To identify small molecule modulators of aberrant LMNA splicing, a homogenous assay was constructed in HeLa cells that used a GFP containing minigene to report on correction of aberrant splicing in lamin A and a RFP (DsRed2) to report on cell viability, uniformity and nonspecific effects on the assay signal. This assay was adapted to laser-scanning microplate cytometry (Acumen, TTP Labtech) where miniaturization of the assay to a 1,536-well plate format was possible. Select compounds active in the primary screen (AID 1487) were chosen for confirmation based on potency, efficacy, SAR and activity in other assays in PubChem and at NCGC. References: Bowen, W. P.; Wylie, P. G. Application of Laser-Scanning Fluorescence Microplate Cytometry in High Content Screening. Assay Drug Dev Technol 2006;4:209-221. Scaffidi P, Misteli T. Reversal of the cellular phenotype in the premature aging disease Hutchinson-Gilford progeria syndrome. Nat. Med. 2005;11:440-445.
# NCGC Assay Protocol Summary: Reagents/Controls: Stable clones expressing DsRed2 and lamin A-EGFP were generated by Cell and Molecular Technologies in S3 HeLa cells. HeLa cells were prepared for the assay when they were 70-90% confluent. The cells were counted and resuspended in Opti-MEM I (no phenol red; Gibco), 2% FBS, 1% penicillin/ streptomycin (Gibco) at concentration of 120 cells/uL concentration. The suspension was passed through a Falcon basket filter with pore size 40um (Beckton Dickson). Control titrations: column […] 1536-well plate contained a sixteen point titration (1:2 dilutions) in duplicate of ancitabine (Sigma: A8598) beginning at 40 uM final concentration. Column 2 contained a sixteen point titration (1:2 dilutions) of cycloheximide beginning at 1.4 mM final concentration. Column 3 contained ancitabine at 40 uM and column 4 contained was the vehicle control (0.5% DMSO final concentration). Assay Steps: 5 uL of HeLa cells were plated in Aurora LoBase black clear bottom (cyclic-olefin polymer) 1536-well plates at a final density of 600 cells/well. Controls and library compounds were added with a 1536-well pin array using the Kalypsys pin-tool. The plates were then incubated for 48 hrs in a cell-culture incubator (37 °C; 5% CO2, 98% humidity). Following incubation the plates were read on the Acumen Explorer using the 488 nm laser. Data was collected on objects between 10 and 100 um in size. Cell objects were defined by a 15 um width x 10 um depth filter. The ratio of the total object intensity in PMT1 (500-530 nm emission; GFP) over PMT3 (575-640 nm emission; RFP) was calculated for analysis. Keywords: NIH Roadmap, MLSCN, MLI, MLSMR, qHTS, NCGC, lamin A, Progeria, RNA splicing.
SMILES,ratio activity [%],"GFP activity change, negative = decrease",RFP activity [%]
O=C(COc1ccc(Br)cc1)NNC(=S)NC(=O)c1ccccc1[N+](=O)[O-],-24.6,-24.3% (inactive),11.7
CC(=O)Nc1ccc(-c2csc(NC(=O)C3CCN(S(=O)(=O)c4cccs4)CC3)n2)cc1,-13.5,-2.98% (inactive),16.5
CC(=O)c1c(C)[nH]c(C(=O)Nc2c(C)n(C)n(-c3ccccc3)c2=O)c1C,-9.7,-2.29% (inactive),1.7
O=C(CCCN1CC=C(n2c(=O)[nH]c3ccccc32)CC1)c1ccc(F)cc1,-13.7,-20.4% (inactive),-6.45
COc1ccc(C=C(c2nc3ccccc3s2)c2nc3ccccc3s2)cc1O,-10.5,-13.6% (inactive),-2.53
